Screening data as filed in PubChem.
This is a sample that favours compounds with a hit; in the whole collection about 4.1% have one here.
ssDAF12 agonist: S. stercoralis DAF-12 nuclear receptor activators, primary screen, cell-based, luminescence, HEK293, GRIP1 co-expression, lit1-tk-luc. HEK293 ssDAF-12/GRIP1 lit1-tk-luc reporter; % of 3 µM dafachronic acid response. activation, % at 6.8 µM. 370,000 compounds, 1% hits;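 active = activation above the mean over all tested compounds plus 3 SD, cut at about 0.9% in these data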;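 note: 0% = DMSO-only wells and 100% = 3 µM delta7-dafachronic acid wells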
DAX1 inh-1: DAX1 (NR0B1) inhibitors on StAR promoter, primary screen, cell-based, luminescence, SF-1 (NR5A1), full-length DAX-1 | AID 652010, 2013 | inhibition, % at 6.8 µM | 370,000 compounds, 1.1% hits | HEK293T StAR-luciferase reporter, SF-1/DAX-1 repression relief;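 active = inhibition above the mean over all tested compounds plus 3 SD, cut at about 3.6% in these data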;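 note: 0% = DAX-1 cells with DMSO and 100% = cells lacking DAX-1 with DMSO; higher inhibition means more luminescence from relief of DAX-1 repression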
hgDAF-12 ag: H. glycines DAF-12 receptor agonists, primary screen, cell-based, luminescence, HEK293, GAL4 fusion, UAS-luciferase; AID 687014, 2013; Nuclear hormone receptor DAF-12 (Heterodera glycines), GAL4 fusion; activation, % at 6.8 µM; HEK293 GAL4-hgDAF12 UAS-luciferase reporter, agonist luminescence; normalized to butyrate control; 370,000 compounds, 1.8% hits;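 active = activation above a cutoff set at the mean of all screened compounds plus 3 SD, cut at about 10% in these data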;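 note: 0% = DMSO wells and 100% = sodium butyrate wells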
DAX1 inh-2: DAX1 (NR0B1) inhibitors, primary screen, cell-based, HEK293, Gal4-DAX1, luciferase luminescence; 340,000 compounds, 0.99% hits; Nuclear receptor subfamily 0 group B member 1 (Homo sapiens), P51843; HEK293 Gal4-DAX1 luciferase reporter; inhibition, % at 6.75 µM;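 active = inhibition above the mean over all tested compounds plus 3 SD, cut at about 4.2% in these data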;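 note: 0% = DAX1-transfected cells with DMSO and 100% = empty-vector control cells with DMSO; inhibition shows as a rise in luminescence from relieved DAX1 repression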
Target sequence (P51843 207-470 limits assumed): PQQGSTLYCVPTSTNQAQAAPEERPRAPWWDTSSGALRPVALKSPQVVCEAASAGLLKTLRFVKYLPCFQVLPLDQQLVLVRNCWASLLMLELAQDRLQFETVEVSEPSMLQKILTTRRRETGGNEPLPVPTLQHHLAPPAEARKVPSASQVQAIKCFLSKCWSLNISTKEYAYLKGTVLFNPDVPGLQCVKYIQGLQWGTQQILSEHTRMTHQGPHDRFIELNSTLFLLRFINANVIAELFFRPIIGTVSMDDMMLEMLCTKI
hcDAF-12 act: H. contortus DAF-12 nuclear receptor activators, primary screen, cell-based, luminescence, HEK293, lit1-tk-luc reporter | HEK293 hcDAF-12 lit1-tk-luc reporter; 0% DMSO, 100% Δ7-dafachronic acid | activation, % at 6.8 µM | 370,000 compounds, 1.4% hits | AID 652067, 2013;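 active = activation above the mean of all tested compounds plus 3 SD, cut at about 5.5% in these data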;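 note: 100% = response to 3 µM Δ7-dafachronic acid high control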
Starred values were filed as active, the others as inactive; x = no result given.

SMILES	ssDAF12 agonist	DAX1 inh-1	hgDAF-12 ag	DAX1 inh-2	hcDAF-12 act
COc1ccc(NC(=O)/C(C#N)=C/c2ccc[nH]2)c(OC)c1	0	1	4	0	6.5*
COc1ccc(-c2nnn(CC(=O)N(CCCN3CCOCC3)C(C(=O)NC3CCCC3)c3ccc(C)o3)n2)cc1 (centres undefined)	-2	0	3	2	-1
C=CCNc1nc(-c2ccc([N+](=O)[O-])cc2)cs1	-1	0	12*	-1	1
Cc1onc(-c2c(F)cccc2Cl)c1C(=O)NC1CC1	-1	1	0	0	1
Cc1nc2ccc(NC(=O)C3COc4ccccc4O3)cc2s1 (centres undefined)	-1	2	12*	2	3
CN(C)/C=C(\C#N)C(=O)Nc1ccc(F)c(Cl)c1	1.3*	1	3	4	1
CSc1ccc(/C=N/NC(=O)c2ccc(O)cc2)cc1	-1	2	12*	2	3
Nc1cc(=O)[nH]c(SCC(=O)Nc2ccc(F)c(Cl)c2)n1	-1	1	0	0	-1
CC(=O)N1CCc2c1cccc2S(=O)(=O)NC(CC(C)C)C(=O)Nc1ccc(F)cc1Cl (centres undefined)	-1	0	0	x	1
CCc1ccc(NC(=O)CSc2nnc(Cc3cccn3C)n2-c2ccc(OC)cc2)cc1	0	1	-2	4.7*	0
CCCN(CC(=O)Nc1ccc(NC(C)=O)cc1)CC(=O)Nc1ccc(F)c(F)c1F	-1	-1	-1	4.6*	-3
CC(C)[C@H](NC(=O)[C@H](Cc1ccccc1)NC(=O)OC(C)(C)C)C(=O)N1CCC2CCN(S(=O)(=O)c3ccccc3)CC21 (some centres undefined)	-1	0	-2	x	1
O=C(OC12CCCN(C1)/C(=C/c1ccccc1)C2)c1cccc(F)c1 (centres undefined)	-1	1	-2	x	-2
CCCc1nc2ccc(C)cn2c1Cc1cccc(Cl)c1	1.6*	1	8	x	5.6*
Cc1ccc2nc(-c3ccc(SCC(=O)O)nc3)[nH]c2c1	0	1	6	-1	1
O=c1c(Cc2c(F)cccc2Cl)c(O)ccn1CCCn1ccnc1	-1	0	2	4.3*	0
COC(=O)C1=C(C)N(Cc2cccc(C(F)(F)F)c2)C(=NCc2ccc3c(c2)OCO3)NC1c1cccc(Cl)c1 (centres undefined)	-1	0	0	x	-2
CCOc1ccc(N(CC(=O)Nc2c(C)n(C)n(-c3ccccc3)c2=O)S(=O)(=O)c2ccc(C)c(C)c2)cc1	-1	-1	-1	x	-3
Cc1ccc(-c2csc(NC(=O)C3=COCCO3)n2)cc1	-1	1	10	1	2
Cc1ccc(S(=O)(=O)Oc2cccc(N3C(=O)C4CC=CCC4C3=O)c2)cc1 (centres undefined)	-2	0	0	8.0*	0
Cc1cc(NC(=O)CSc2c[nH]c3ccccc23)no1	0	0	4	1	5
CCn1c(SCC(=O)c2cc(OC)ccc2OC)nnc1C(C)C	1.2*	1	3	2	3
COc1ccccc1CC(=O)NNS(=O)(=O)c1ccc([N+](=O)[O-])cc1	-1	-1	-2	6.1*	-1
CN(NC1OC(=O)c2ccccc21)c1ccccc1[N+](=O)[O-] (centres undefined)	-1	0	-2	8.0*	1
CCCCNC(=O)c1cccc(NC(=O)C(=O)c2ccccc2NC(C)=O)c1	-1	0	-1	0	-2
SMILES	ssDAF12 agonist	DAX1 inh-1	hgDAF-12 ag	DAX1 inh-2	hcDAF-12 act
CC1=NC(=O)C(N=Nc2ccccc2C(=O)O)N1c1ccccc1 (centres undefined)	0	0	5	x	4
O=C(O)C1C=CCC(C(=O)O)C1 (centres undefined)	2.4*	0	0	0	0
N/C(=N\OC(=O)COc1ccc(Cl)cc1Br)c1cccnc1	-1	1	11*	1	2
COCCNC(=O)c1cc2c(s1)-c1ccc(Cl)cc1SC2	1	2	13*	5.0*	1
CC(C)C[C@H](NC1(C(=O)NCCc2c[nH]c3ccccc23)CCC1)C(=O)NCCCc1ccccc1	-1	x	3	x	1
O=C(O)c1ccc(N/N=C/c2cccc(C(F)(F)F)c2)cc1	0	4.4*	10	4.7*	5
CC(=O)c1cnc(Nc2cccc(Cl)c2Cl)s1	0	2	13*	3	2
Cc1ccnc(NC(=O)c2cccc(OC(F)F)c2)n1	0	0	4	-1	2
Cc1nc2ccc(NC(=O)CCS(=O)(=O)c3ccccc3)cc2s1	0	1	9	5.2*	2
C(=N\N=C\c1ccccc1)/c1ccccc1	0	1	2	5.0*	-1
Cc1ccc(OCC(=O)N2CCCCCCC2)cc1C	-1	0	5	1	1
Cc1noc(C(=O)Nc2ccc(F)cc2F)c1Cl	0	0	3	4.2*	0
C#CCN(C1CC1)S(=O)(=O)c1ccccc1Br	0	0	0	x	-3
O=C(NCCO)/C(=C/c1ccc2c(c1)OCO2)NC(=O)c1ccc(Br)cc1	-1	0	0	4.5*	-1
Cc1cc(-c2nnc(CCC(=O)N3CCN(Cc4cccc(F)c4)CC3)o2)c(C)o1	0	0	-1	6.3*	0
Cn1c(/C(C#N)=C/c2ccc(O)cc2)nc2ccccc21	1.2*	1	7	5.5*	0
CC(C)C[C@H]1COc2cc(NCCCN3CCOCC3)ccc2S(=O)(=O)N1	-1	0	1	x	1
COCCNC(=S)N(C)[C@H]1C[C@H]2c3[nH]c4ccccc4c3CCN2C(=O)[C@H]1[C@H](C)O	0	1	2	x	0
COc1cc2ccc(-c3ccc4ccccc4n3)cc2cc1OC	-1	1	6	2	1
O=C(CN1C(=O)NC2(CCCCC2)C1=O)Nc1cccc(S(=O)(=O)N2CCCC2)c1	0	4.6*	0	1	-1
Nc1[nH]c(C(=O)c2ccc(Br)cc2)c(-c2ccc(Br)cc2)c1C(=O)N1CCCCC1	-1	x	2	x	-2
CC(=O)NCCCNc1ccc([N+](=O)[O-])cc1	-1	-1	5	0	6.1*
CC(C)(C)c1csc(NC(=O)Nc2ccccc2)n1	-1	2	12*	1	3
Cc1cccc(Nc2nc(-c3ccncc3)cs2)c1	0	1	11*	0	3
O=C(N/N=C/c1ccco1)c1[nH]ncc1Br	0	3	7	7.1*	1
COc1cc(N2C[C@@]3(O)CC[C@@H](O)[C@@H](OC)[C@@H]3[C@@](C)(O)[C@@H]2CC=C(C)C)cc(OC)c1OC	-1	0	2	x	1
